# Source: PubChem
# Rows were chosen to be rich in hits. Some 21% of all compounds tested hit in one or more screens of this group.
# Shiga inhibitor = Shiga toxin inhibition; Vero cells, Shiga toxin protein synthesis inhibition reporter; inhibition, % at 38.7 µM; hit rate 9.2% among 290,000; AID 2315; in the data active = inhibition mostly above about 28%, no sharp cut-off; inactive = mostly below about 43%
# Giardia FBPA inh = Giardia lamblia aldolase inhibition; AID 2451; Potency, µM (series often up to 59.6 µM), actives largely listed as inhibitors; purified Giardia FBPA; hit rate 0.71% among 290,000; also: nearly all actives have a fitted effect of over 55% in size
# Target sequence (A8B2U2 whole entry, looked up): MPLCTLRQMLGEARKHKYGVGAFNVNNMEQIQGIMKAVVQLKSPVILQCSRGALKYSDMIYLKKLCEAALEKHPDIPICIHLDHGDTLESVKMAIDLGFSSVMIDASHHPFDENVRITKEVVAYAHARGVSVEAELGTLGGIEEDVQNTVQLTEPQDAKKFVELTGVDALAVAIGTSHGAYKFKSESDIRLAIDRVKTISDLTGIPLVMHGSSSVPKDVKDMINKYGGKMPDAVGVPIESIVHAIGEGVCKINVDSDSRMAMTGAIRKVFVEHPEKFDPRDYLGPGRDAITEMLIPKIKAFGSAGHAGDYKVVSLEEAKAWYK
#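 40 nM FBPA preincubated 10 min at RT with compound (up to 57.5 uM final), then substrate plus GAPDH/TPI/NAD/arsenate coupling and diaphorase/resazurin added. Fluorescence read after 20 min at RT, 525/598 nm.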
# Pf growth 48h = P. falciparum growth inhibition at 48 hours (one generation) | P. falciparum luciferase growth in erythrocytes, 48 h | Potency, µM (series often up to 28.7 µM), hits mostly inhibitors | hit rate 5.9% among 310,000
#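 Read-out is firefly luciferase luminescence from an integrated reporter in P. falciparum, so falling signal marks reduced parasite growth. Infected erythrocytes were at 2% hematocrit and 0.1% parasitemia (final) in Albumax-supplemented RPMI 1640.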
# NS1 function inh = blocks influenza NS1 protein function | Potency, µM (series often up to 46.1 µM) | hit rate 0.4% among 270,000 | AID 2326; calls by dose curve; also: actives are rising curves; nearly all actives have a fitted effect of over 50% in size
#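 Read-out: OD600 growth recovery of NS1-expressing budding yeast. Cells grown overnight at 30C in -URA glucose medium, washed, resuspended and diluted 1:100 in 2% galactose assay medium, pH 6.0. Same strain lacking NS1 served as positive control.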
# Pf growth 96h = P. falciparum growth inhibition at 96 hours; P. falciparum luciferase reporter growth, 96 h; Potency, µM (titrated, usually from 28.7 µM), actives largely listed as inhibitors; hit rate 6.9% among 320,000
#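 Two-generation exposure (96 h) targets delayed-death phenotype. Reporter parasites carrying integrated firefly luciferase, in red cells at 2% hematocrit and 0.05% parasitemia final, kept at 37 C, 5% CO2; luminescence loss indicates inhibition.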
# CHX counter = counter-screen for Shiga toxin inhibitors: cycloheximide protein synthesis inhibition; cell reporter, cycloheximide protein synthesis inhibition counterscreen; max response, %; hit rate 12% among 300,000; in the data active = max response mostly above about 13%, no sharp cut-off; inactive = mostly below about 14%; also: read at 38.3 µM for the half of the compounds with a filed dose
# Hits are given with their value; - = inactive; ? = inconclusive; . = no result given; [ ] = dose if it differs, or a comment. Unless noted, calls follow the shape of the dose curve; as a rule, active = well fitted curve in the direction sought with a large enough effect; inconclusive = small, poorly fitted or top-dose-only effect, or another doubt; inactive = no such curve, though single readings can be large; an effect the other way counts as inactive or inconclusive.
SMILES,Shiga inhibitor,Giardia FBPA inh,Pf growth 48h,NS1 function inh,Pf growth 96h,CHX counter
COC(=O)c1ccc(COc2ccc(-c3nnn(CC(=O)NC(C)(C)C)n3)cc2)cc1,-,-,?,-,7.4µM,-
CNC(=O)COC(=O)c1ccccc1C(=O)c1ccc(Cl)c([N+](=O)[O-])c1,-,-,?,.,-,33
COc1cc(/C=C(\C#N)c2ccccn2)ccc1OCc1ccccc1,77,-,9.3µM,-,?,31
O=C(CCN1C(=O)[C@@H]2Cc3ccccc3CN2C1=O)N[C@@H](Cc1ccccc1)C(=O)O,-,-,-,-,-,-
CCOc1cc(C(=O)NC(=S)Nc2nc(C)cc(C)n2)cc(OCC)c1OCC,-,?,-,-,-,-
O=S(=O)(Nc1cccc(-c2nnco2)c1)c1ccc(F)cc1F,-,-,-,-,-,-
O=C(O)c1cccc(NC(=S)N/N=C/c2cccnc2)c1,-,?,-,-,?,17
NS(=O)(=O)c1ccc(NC(=O)CCC(=O)O)cc1,.,.,-,.,-,.
COC(=O)c1ccc(NC(=O)Nc2ccc([N+](=O)[O-])cc2)cc1,-,-,?,-,-,-
COC(=O)C(=Cc1ccccc1[N+](=O)[O-])C(=O)OC,-,-,?,-,9.28µM,-
O=C1CSC(=Nc2ccc(O)cc2)N1,-,-,-[0.00184 µM],-,-,-
CC(=O)c1ccc(OC2C=CC(c3ccc(Cl)cc3)OC2CO)cc1 (configuration not stated),.,-[12.9 µM],.,.,.,.
CCc1cc2c(nc1CC)CCN(CC/C(C)=N/O[C@@H]1O[C@H](COC(C)=O)[C@H](OC(C)=O)[C@H](OC(C)=O)[C@H]1OC(C)=O)C2,.,-[12.9 µM],.,.,.,.
CCNc1ncc2nc(-c3ccc(F)cc3)c(=O)n(-c3ccc(OC)cc3)c2n1,.,-,.,.,.,.
CCNC(=S)N/N=C/c1ccc(C#N)cc1,-,-,-,.,-,-
O=c1cc(O)nc(SCc2ccccc2)n1-c1ccc(F)cc1,-,-,2.9µM,-,?,-
CCOc1ccc(OCC)c(NC(=O)C2CCN(c3cnccn3)CC2)c1,-,.,?,-,?,-
O=C(Nc1ccc([N+](=O)[O-])cc1)Nc1ccc(Cl)cc1F,-,-,4.1µM,.,-,-
CC1CCCC(C)N1/N=C/c1ccc(C#N)cc1 (configuration not stated),-,-,-,-,-,26
Cc1ccc(N(C(=O)CS(=O)CC(=O)Nc2ccc(F)cc2)C(C)C(=O)NC(C)(C)C)cc1 (configuration not stated),-,-,-,-,-,-
CCOC(=O)c1cc2nc(-c3ccccc3)cc(C)n2n1,.,-,-,-,?,-
Cc1nnc(SCC(=O)Nc2ccc(-c3nc4ccccc4s3)cc2)s1,38.2,-,-,-,?,65.0
CC(Oc1ccc(Cl)cc1Cl)C(=O)NNC(=O)C(=O)N1CCCC1 (configuration not stated),-,-,-,-,-,-
Cc1ccc(-c2csc(NC(=O)CSc3nc4ccccc4[nH]3)n2)cc1,-,-,-,-,-,-
O=C(Cc1ccccc1F)Nc1nc(-c2ccc(F)cc2)cs1,64,-,-,-,-,26
SMILES,Shiga inhibitor,Giardia FBPA inh,Pf growth 48h,NS1 function inh,Pf growth 96h,CHX counter
COC(=O)CNC(c1ccccc1)c1cc(Cl)ccc1NC(=O)c1cccc(Cl)c1 (configuration not stated),-,-,?,-,?,-
Cc1ccc(S(=O)(=O)n2ccc3c(OCCOCCNCc4ccc(F)cc4)cccc32)cc1,-,-,9.28µM,-,10.4µM,-
Cc1ccc(C(=O)CN2C(=O)NC3(CCCCCC3)C2=O)c(C)c1,.,.,-,.,-,.
COc1ccc(OCCNC(=O)c2ccc(C)cc2)cc1,56,-,-,-,2.9µM,29
COc1ccc(C(=O)NC(=S)Nc2cccc(Cl)c2N2CCOCC2)cc1[N+](=O)[O-],-,.,?,-,?,-
CCCc1[nH]c(=O)c(C#N)c2c1COC(C)(C)C2,-,-,.,-,1.7µM,-
O=C(COc1coc(CN2CCc3ccccc3C2)cc1=O)Nc1cccc(Cl)c1,.,.,-,.,?,.
CCN(Cc1ccccc1)C(=O)CCc1nc(CN2CCN(C(=O)c3ccc([N+](=O)[O-])cc3)CC2)no1,-,?,-,-,?,-
CC(C)c1nnc(NC(=O)CSc2ccccc2)s1,-,-,-,-,.,33.8
COc1ccc(-c2nc(-c3cccc(C)c3)no2)cc1OC,60.0,-,-,-,.,25.1
